PubChem BioAssay AID2685 (National Center for Advancing Translational Sciences (NCATS), 2010)
In all, about 320,000 compounds went through this assay and about 2,100 (0.66%) were called active. About 53% were inconclusive and are not listed. Calls come from the whole dose curve; as a rule, active = well fitted inhibition curve with a large enough effect in the signal ratio, with a control signal flat (not every such curve was filed as active); inconclusive = small, poorly fitted or top-dose-only effect, or effect the other way, or a change in a side signal; inactive = flat fitted curve, though single readings scatter; the % refers to the signal ratio. For the sample, actives were picked, then their nearest neighbours and some compounds at random.

Experiment: qHTS Assay for Lipid Storage Modulators in Drosophila S3 Cells;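 for cell number change: cells counted by Cell Tracker Red CMTPX staining in the red channel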; for lipid storage change, negative = inhibition: % is set by controls: 0 for no effect and ±100 for the full control effect
Settings: BODIPY lipid droplet fluorescence, 18-24 h, cells fed with added oleic acid; cell number change: measured here: cell count max response; series mostly up to 46.1 µM; lipid storage change, negative = inhibition: at the top concentration
Summary of the method: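 Laser-scanning cytometry quantifies lipid droplet accumulation (500–530 nm total intensity; droplet/cell object ratio) in oleic acid-fed (400 uM added) Drosophila S3 cells treated with a concentration series. 20 uM Triacsin C defined 100% inhibition.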
Potency is the fitted concentration of half-maximal effect.

Compound	lipid storage change, negative = inhibition	cell number change [%]	Potency	outcome
O=C(NCC(=O)N(Cc1cccs1)C(C(=O)NC1CCCC1)c1ccncc1)c1ccco1 (stereo not given)				inactive
COC(C[C@H](O)[C@H](C)[C@H](O)COCc1ccccc1)OC	-0.509% (inactive)	11.5		
CC1CCCN(C(=O)Cn2c3ccccc3c3nc4n(c(=O)c32)CCS4)C1 (stereo not given)		-9.4	7.31 µM (active)	
CC1CC(C)CN(C(=O)COC(=O)c2nn(C)c(=O)c3ccccc23)C1 (stereo not given)	29.3% (inactive)	14.1		
CCCCc1nnc(NC(=O)C(C)Sc2nc(O)c(Cc3ccccc3)c(=O)[nH]2)s1 (stereo not given)	-12.5% (inactive)	-6.85		
Cn1c(=O)oc2cc(S(=O)(=O)NCc3ccco3)ccc21	1.46% (inactive)	0.921		
O=C(NCc1ccccc1)C1CCCN1C(=O)Nc1ccccc1[N+](=O)[O-] (stereo not given)		14.7	0.731 µM (active)	
Cc1sc2ncnc(SCC(=O)N3CCOCC3)c2c1C	11.6% (inactive)	-10.8		
CCN(CC)CCn1c(=N)n(CC(O)c2ccco2)c2ccccc21 (stereo not given)	-0.632% (inactive)	6.57		
CN(C)CCOc1ccc(C(C)(C)c2ccccc2)cc1	13.9% (inactive)	10.7		
Cc1nc2cc(C(=O)OCC(=O)Nc3cccc(Cl)c3)ccc2n1-c1ccccc1	9.16% (inactive)	16.2		
COc1ccc(OCC(=O)N/N=C/C2CC=CCC2)cc1 (stereo not given)	24.9% (inactive)	-11.3		
Cn1c(SCC(=O)N2CCc3ccccc3C2)nnc1-c1ccncc1		6.69		inactive
COc1ccc(OC)c(NC(=O)CC2SC(=Nc3ccc(F)cc3)N(CCC3=CCCCC3)C2=O)c1 (stereo not given)	-15.3% (inactive)	1.52		
Cc1c(CCOC(=O)CC23CC4CC(CC(C)(C4)C2)C3)sc[n+]1CC(=O)c1ccccc1	-14.6% (inactive)	-7.33		
CCCn1cc2c(c1-c1ccc(C)cc1)c(=O)n(C)c(=O)n2C	-9.64% (inactive)	4.81		
O=C1/C(=N\S(=O)(=O)c2cccs2)C([n+]2cccc(Cc3ccccc3)c2)=C([O-])c2ccccc21		-9.11	20.6 µM (active)	
CCCCNCc1cc2ccccc2o1	-15.4% (inactive)	-14.5		
COC(CNC(=O)c1ccc(N2CCC3(CC2)OCCO3)c([N+](=O)[O-])c1)OC	-23.4% (inactive)	-9.81		
CCCCn1nc2cc(C(=O)N[C@H](C)C3CCCCC3)ccc2c1OCC	-0.499% (inactive)	-12		
CCc1cccc(NC(=O)c2ccc3c(=O)n4c(nc3c2)CCCCC4)c1	5.18% (inactive)	-2.31		
CCCn1c(-c2cccc([N+](=O)[O-])c2)nc2c1c(=O)[nH]c(=O)n2Cc1ccccc1	18.3% (inactive)	1.66		
CCN1C(=NCc2ccco2)N[C@@H](c2cccc(F)c2)C(C(=O)OC)=C1C	-18% (inactive)	16.3		
CC(C)CC(NC(=O)COc1ccccc1)C(=O)O (stereo not given)		23.7		inactive
CN(c1ccc(C(=O)Nc2ccccc2C(=O)N2CCOCC2)cc1)S(C)(=O)=O	-2.12% (inactive)	-16		

Compound	lipid storage change, negative = inhibition	cell number change [%]	Potency	outcome
COc1ccc(Nc2ccc([N+](=O)[O-])cn2)cn1		-5.41	16.4 µM (active)	
COc1ccc(S(=O)(=O)N(C)CC(=O)N2CCC(C(N)=O)CC2)cc1		-9.84	14.6 µM (active)	
COC(=O)CCN(C(=O)c1ccc(OC(C)=O)cc1)c1ccccn1	2.15% (inactive)	6.03		
O=C(Cc1ccccc1)Nc1nc2ccccc2s1		-15.5		inactive
Cc1ccc(C(=O)NC2CCS(=O)(=O)C2)cc1S(=O)(=O)N1CCOCC1 (stereo not given)	-7.04% (inactive)	10.2		
Cc1ccc(-n2ncc(C(=O)O)c2C2CCN(C(=O)OC(C)(C)C)CC2)cc1	1.24% (inactive)	-23.6		
O=C(Nc1ccon1)c1ccccc1F		-7.37	23.1 µM (active)	
O=C(COC(=O)Cc1ccccc1F)Nc1cc(S(=O)(=O)N2CCOCC2)ccc1N1CCCC1	0.102% (inactive)	0.15		
COc1ccc2nc(NC(=O)CCN3C(=S)NC(C)(C)CC3C)sc2c1 (stereo not given)				inactive
COc1ccccc1NC(=O)c1c([N+](=O)[O-])c(C(C)(C)C)nn1C	4.27% (inactive)	11.1		
O=C(CNC(c1ccccc1)c1ccccc1)NCc1ccccc1Cl	-4.84% (inactive)	11.7		
COc1ccc(C(=O)Nc2cc3c(cc2OC)CCCC3)cc1Br	-6.54% (inactive)	-12.7		
C=CCN(c1ccc(C(=O)OC)cc1)S(=O)(=O)c1ccccc1	8.9% (inactive)			
O=C(NCc1ccc(Cl)cc1)N1CCN(S(=O)(=O)c2ccccc2)CC1	-6.54% (inactive)	17.1		
O=C1/C(=C\c2cccnc2)CN(Cc2ccccc2)C/C1=C\c1cccnc1		-26.3	2.31 µM (active)	
C[N+]1(CCC(=O)c2ccccc2)CCCCC1	-1.35% (inactive)	3.5		
COc1cccc(NC(=O)CN(C)C(=O)CSc2ccc3c(c2)OCCO3)c1		2.81		inactive
O=C(Nc1ccc(C(F)(F)F)cc1)c1cccc(-n2cnnn2)c1	19% (inactive)	8.84		
Cc1ccccc1-c1nc2sc3c(c2c(=O)o1)CCC3	2.37% (inactive)	4.59		
N#Cc1c(N)nc2c(c1-c1ccc(F)cc1)c(=O)nc1sccn12				inactive
Cc1ccc(S(=O)(=O)NNC(=O)C2CCCCC2)cc1		6.31	0.651 µM (active)	
CS(=O)(=O)N(CC(=O)Nc1cccc([N+](=O)[O-])c1)c1cccc(F)c1	26% (inactive)	-2.63		
CCOc1ccc(S(=O)(=O)Oc2ccc3ccccc3c2)cc1		-10		inactive
COc1ccc(NC(=O)Nc2nnc(-c3cccs3)s2)cc1	10.9% (inactive)	-11.4		
CC1(OC(=O)C2CCCC2)C(=O)C=C2C=C(c3ccsc3)N(CCCCO)C=C2C1=O (stereo not given)	-0.0639% (inactive)	-2.75		

Compound	lipid storage change, negative = inhibition	cell number change [%]	Potency	outcome
COc1cc(OC)cc(C(=O)Nc2ccc(C(=O)c3ccncc3)cc2)c1	-7.33% (inactive)	2.59		
N#Cc1c(C(F)(F)F)cc(-c2ccc(F)cc2)nc1SCC(=O)O	17% (inactive)	0.873		
c1ccc(CCNCC2COc3ccccc3O2)cc1 (stereo not given)	7.04% (inactive)	16.7		
CC(C(=O)Nc1ccccc1)N1CCN(C(=O)c2ccco2)CC1 (stereo not given)	19% (inactive)	13.4		
CN(C)S(=O)(=O)c1ccc(NC=C(C#N)C#N)cc1	-23.2% (inactive)	-16.2		
O=C(NCc1ccccn1)Nc1cc(Cl)cc(Cl)c1	-7.61% (inactive)	7.72		
O=C(O)c1cc(=O)c2cc(Cl)ccc2o1		-8.2	23.1 µM (active)	
O=C(NCC1CCN(C(=O)c2ccc([N+](=O)[O-])cc2)CC1)C(=O)Nc1ccccc1	-6.82% (inactive)	-0.701		
O=C1c2ccccc2-c2c1cccc2C(=O)N(CCO)CCO		-9.84	25.9 µM (active)	
O=S(=O)(N/N=C/c1cn(Cc2ccccc2)c2ccccc12)c1ccccc1	-12% (inactive)	-19.2		
COC(=O)C1C2C=CC3(CN(C(C)c4ccc(OC)cc4)C(=O)C13)O2 (stereo not given)		-5.31	16.4 µM (active)	
CN1CCN(NC(=O)c2cc(-c3ccccn3)nc3ccccc23)CC1	6.1% (inactive)	28.4		
CCOc1ccccc1N1CC(C(=O)Nc2ccccc2N2CCCC2)CC1=O (stereo not given)	22.4% (inactive)			
O=C(C1CCN(S(=O)(=O)c2cnc[nH]2)CC1)N1CCN(Cc2ccc3c(c2)OCO3)CC1		1.49	5.8 µM (active)	
S=C1NCCOCCOCCOCCNC(=S)N2CCOCCOCCN1CCOCCOCC2	12.4% (inactive)	-2.24		
CCN(CC)S(=O)(=O)c1ccc(C(=O)NCCOC(=O)c2ccc(F)cc2F)cc1			4.61 µM (active)	
CCOC(=O)/C(N=O)=C(\O)C1CCN(C(=O)OCC)CC1	-5.07% (inactive)	1.9		
CCCN1CCc2c(sc(NC(=O)c3ccc(S(=O)(=O)N4CCN(C(=O)OCC)CC4)cc3)c2C(N)=O)C1	-19.6% (inactive)	-7.97		
CCOc1ccc(NC(=O)CNS(=O)(=O)c2c(C)cc(C)cc2C)cc1			0.92 µM (active)	
COC(=O)c1c(NC(=O)c2ccco2)sc2c1CCC2	0.361% (inactive)	3.65		
COc1ccc(CNS(=O)(=O)c2ccc(-n3cnnn3)c(C)c2)cc1		-1.28	18.4 µM (active)	
Cc1cc(C)nc(NS(=O)(=O)c2ccc(NC(=O)CN3C(=O)S/C(=C\c4ccccc4)C3=O)cc2)n1		8.32		inactive
O=Cc1ccc(OCC(=O)Nc2ccccc2-c2ccccc2)cc1	8.41% (inactive)	18		
COc1ccc2[nH]c(=O)c(CN(C(=O)C3CCCO3)c3ccc(C)cc3)cc2c1 (stereo not given)	22.5% (inactive)	-16.8		
CC1CCN(C(=O)c2ccc3c(c2)NC(=O)/C(=C/c2ccccc2)S3)CC1		3.29		inactive

Compound	lipid storage change, negative = inhibition	cell number change [%]	Potency	outcome
Cc1ccccc1C(=O)N1CCN(c2ccc(NC(=O)c3cccnc3)cc2)CC1	-0.627% (inactive)	24.6		
COc1ccc(-c2cc(CNC(=O)CCl)on2)cc1	3.41% (inactive)	8.76		
Cc1ccc(NC(=O)CNC(=O)c2ccc(Br)o2)nc1	-5.59% (inactive)			
CCOc1ccc(CN(C)C(=O)[C@H](Cc2ccccc2)NC(=O)OCc2ccccc2)cc1OC		6.3	8.2 µM (active)	
CCOC(=O)[C@H]1[C@H]2COc3ccccc3[C@@H]2N2C(=O)c3cc(OC)ccc3NC(=O)[C@@]12C	6.45% (inactive)	-11.2		
CN(c1ccccc1)S(=O)(=O)c1ccc(C(=O)NCc2cccs2)cc1	-14.7% (inactive)			
Cc1cc(C)c(-c2cc(C(=O)Nc3cc(C)ccc3C)[nH]n2)c(O)c1	-1.74% (inactive)	2.08		
COc1ccc(Nc2nnc(SCC(=O)Nc3ccc4[nH]c(=O)[nH]c4c3)s2)cc1	-11.5% (inactive)	-17.1		
Cc1cc(C)c(S(=O)(=O)N2CCOC2CNC(=O)C(=O)NCCCN2CCOCC2)c(C)c1 (stereo not given)		8.11		inactive
O=C(NCCCO)/C(=C\c1cn(-c2ccccc2)nc1-c1cccnc1)NC(=O)c1ccccc1	19.7% (inactive)	19.4		
O=C(N/N=C/c1ccco1)c1cc(-c2cccc3ccccc23)n[nH]1	-1.16% (inactive)	-16.1		
CC(C)(C)c1cc(CN2CCC(O)CC2)cc(C(C)(C)C)c1O		12.8		inactive
CC(NC(=O)c1ccccc1F)c1nnc(SCC(=O)NC2=NCCS2)n1C (stereo not given)		-19.7		inactive
COc1ccc(-c2csc(NC(=O)c3cccc(N4C(=O)CCC4=O)c3)n2)cc1OC		19.9		inactive
CC(=O)N1CC(C)Sc2ccc(S(=O)(=O)NCc3ccc(Cl)cc3)cc21 (stereo not given)	20.2% (inactive)	17.6		
CC(c1ccc(O)cc1)(c1ccc(O)cc1)c1ccc(CCBr)cc1	-11.7% (inactive)	-16		
CC(=O)Nc1ccc(S(=O)(=O)Nc2ncccn2)cc1	5.04% (inactive)	3.3		
O=C1Nc2ccccc2N(O)N1c1cc(-c2cccc(Cl)c2)no1				inactive
Cc1cccc(Nc2nc(N)nc(CN3CCN(c4ccc(F)cc4)CC3)n2)c1	13.2% (inactive)	-18.7		
CCO[C@@H]1OC(C(=O)N2CCCCCCC2)=C[C@H](C2CCCCC2)[C@H]1CCCO	-29.6% (inactive)	-14.4		
COCCN(C(=O)CCl)C(C(=O)NC1CCCCC1)c1ccccc1C (stereo not given)		-11.6	23.1 µM (active)	
CCOC(=O)N1CCC(NC(=O)c2ccc(CO)c(C(=O)NC3CCN(C(=O)OCC)CC3)c2)CC1	5.33% (inactive)			
N#Cc1nc(-c2cccc3ccccc23)oc1NCC#CCOC(=O)c1cccs1		-10.2	14.6 µM (active)	
